Measured values: PubChem BioAssay
The source made the active and inactive calls.

Key:
Albumin (Bos taurus) = Albumin (Bos taurus) (UniProt P02769); assay: compounds binding labelled BSA control protein – biochemical, small-molecule microarray, Alexa647 label, 635/667 nm fluorescence, artefact control for SMM control protein annotation, profiling panel (AID 1118); details: BSA-A647 binding, fluorescence 635 nm, higher = more signal;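 also: score merges 667 nm emission intensity and signal-to-noise per printed compound spot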
Albumin (Bos taurus), sequence (P02769 whole entry, looked up): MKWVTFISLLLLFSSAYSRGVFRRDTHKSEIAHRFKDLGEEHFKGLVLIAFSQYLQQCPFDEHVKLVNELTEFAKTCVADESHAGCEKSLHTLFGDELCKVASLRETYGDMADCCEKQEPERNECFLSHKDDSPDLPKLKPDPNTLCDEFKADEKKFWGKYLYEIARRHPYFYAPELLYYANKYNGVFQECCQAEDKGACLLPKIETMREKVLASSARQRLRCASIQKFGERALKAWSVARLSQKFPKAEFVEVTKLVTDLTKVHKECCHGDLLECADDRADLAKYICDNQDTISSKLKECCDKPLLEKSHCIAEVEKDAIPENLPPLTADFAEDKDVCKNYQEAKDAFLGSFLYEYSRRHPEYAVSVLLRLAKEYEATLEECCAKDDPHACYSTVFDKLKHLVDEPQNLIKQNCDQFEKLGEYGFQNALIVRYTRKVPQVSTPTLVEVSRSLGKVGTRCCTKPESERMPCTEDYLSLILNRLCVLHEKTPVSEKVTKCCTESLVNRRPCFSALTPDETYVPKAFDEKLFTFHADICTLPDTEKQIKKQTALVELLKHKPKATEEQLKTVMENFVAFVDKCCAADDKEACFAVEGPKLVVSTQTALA

[1] = probe aXIP binding to arrayed compounds – biochemical, NeuroSMM set, 635/667 nm fluorescence, primary screen (AID 1119); details: small-molecule microarray, higher = more signal, called active from +8 up or from −8 down;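 also: probe is the protein aXip251-270 applied at 1 µg/mL to compound-printed slides; binding of probe to printed compounds measured as 667 nm fluorescence plus signal to noise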
[2] = probe aNOTCH3 binding on compound microarray – biochemical, small-molecule microarray, 635/667 nm fluorescence, primary screen (AID 1120); details: higher = more signal;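 also: probe is a biotin-tagged antibody raised against NOTCH3 rather than NOTCH3 protein; score merges spot fluorescence near 667 nm with spot signal to noise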
[3] = probe aNOTCH2 binding on compound microarray – biochemical, small-molecule microarray, 635/667 nm fluorescence, primary screen (AID 1121); details: higher = more signal;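 also: score merges feature fluorescence read at 667 nm with its signal to noise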
[4] = biological target: Carbonic anhydrase 2 (Homo sapiens) (UniProt P00918); assay: compounds binding carbonic anhydrase 2 – biochemical, small-molecule microarray, Alexa647-labelled CAII, profiling panel (AID 1122); details: CAII-A647 binding fluorescence, higher = more signal
[5] = COS7 lysate on small-molecule microarray, probe aHis, 635 nm (AID 1123); details: COS7 cell lysate, fluorescence, higher = more signal;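 also: z-score combines 667nm fluorescence intensity with signal-to-noise per printed compound spot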
[6] = probe aLAP1 signal on lysate-treated microarray – cell lysate, small-molecule microarray, COS7 lysate, primary screen (AID 1124); details: probe aLAP1, fluorescence, higher = more signal;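 also: lysate comes from COS7 cells expressing LAP1 and is applied at 0.3 µg/mL; score merges spot fluorescence near 667 nm with signal-to-noise over triplicate slides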
Sam68 (KHDRBS1) = assay: compounds binding KHDRBS1 protein – biochemical, small-molecule microarray, 635 nm fluorescence, primary screen (AID 1125); details: higher = more signal;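 also: score merges 667 nm channel intensity with signal to noise over triplicate slides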
[7] = system: Chordin-like protein 2 (CHRDL2); assay: compounds binding chordin-like 2 – biochemical, small-molecule microarray, 635 nm fluorescence, primary screen (AID 1126); details: fluorescence 635 nm, higher = more signal;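 also: printed compound slides probed with Chrdl2 protein at 4 µg/mL for 1 h at 4 C; score merges 667 nm emission intensity with signal to noise over three replicate slides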
[8] = biological target: Concanavalin-A (Canavalia ensiformis) (UniProt P02866); assay: compounds binding concanavalin A lectin – biochemical, small-molecule microarray, Alexa647 label, 635 nm, artefact control for SMM control protein annotation, primary screen (AID 1127); details: ConA-A647 binding fluorescence, higher = more signal;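 also: z combines 667 nm emission intensity with signal-to-noise across three replicate slides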
Concanavalin-A (Canavalia ensiformis), sequence (P02866 whole entry, looked up): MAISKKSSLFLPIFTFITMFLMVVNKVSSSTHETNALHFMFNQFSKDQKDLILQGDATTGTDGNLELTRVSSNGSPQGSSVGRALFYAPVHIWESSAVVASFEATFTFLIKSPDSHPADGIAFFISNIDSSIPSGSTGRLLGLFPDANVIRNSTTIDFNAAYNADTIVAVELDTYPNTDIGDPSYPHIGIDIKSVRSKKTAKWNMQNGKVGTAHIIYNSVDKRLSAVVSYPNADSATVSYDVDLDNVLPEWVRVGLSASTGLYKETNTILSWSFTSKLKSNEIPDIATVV

For CN1C(=O)C2C=CC(C(O)c3c(F)cccc3Cl)N(Nc3ccccc3)C2C1=O (stereo not given), the composite z-score (Albumin (Bos taurus)) was 0.956, the composite Z-score [1] was -0.263 (inactive) and the composite z-score [2] was 0.291. It also gave a composite z-score [3] of 0.0177, a composite z-score [4] of 0.396 and a composite z-score [5] of 2.84. It also gave a composite z-score [6] of 0.73, a composite z-score (Sam68 (KHDRBS1)) of 0.895 and a composite z-score [7] of 0.298. It also gave a composite z-score [8] of 1.18.

In the case of COC(=O)[C@@]1(Cc2ccc(OC)cc2)[C@H]2c3cc(C(=O)N4CCCC4)n(CCc4cc5ccccc5[nH]4)c3C[C@H]2CN1C(=O)c1ccccc1, the composite z-score (Albumin (Bos taurus)) was 1.01, the composite Z-score [1] was 1.33 (inactive) and the composite z-score [2] was 0.353. The composite z-score [3] was 0.213, the composite z-score [4] was 0.587 and the composite z-score [5] was 3.04. It also gave a composite z-score [6] of 0.816, a composite z-score (Sam68 (KHDRBS1)) of 1.31 and a composite z-score [7] of -0.65. For the same compound, the composite z-score [8] was 1.13.

For CO[C@H]1O[C@H](CO)[C@@H](OC(=O)c2ccc(Br)cc2)[C@@H]2OC(=O)[C@@H](Cc3ccc4ccccc4c3)C/C=C/C[C@H](Cc3ccc4ccccc4c3)C(=O)O[C@@H]12, the composite z-score (Albumin (Bos taurus)) was 0.934, the composite Z-score [1] was 0.589 (inactive) and the composite z-score [2] was 0.109. It also gave a composite z-score [3] of 0.0043, a composite z-score [4] of 0.63 and a composite z-score [5] of 1.93. The composite z-score [6] was 0.547, the composite z-score (Sam68 (KHDRBS1)) was 1.24 and the composite z-score [7] was -0.517. It also gave a composite z-score [8] of 0.275.

With C=C(COC)/C(=C/C[C@@H](OC(=O)c1ccncc1)c1cccc(OCCO)c1)c1cnc2ccccc2c1 the composite z-score (Albumin (Bos taurus)) was 0.716, the composite Z-score [1] was 0.161 (inactive) and the composite z-score [2] was 0.43. The composite z-score [3] was 0.0815, the composite z-score [4] was 1.01 and the composite z-score [5] was 1.91. The composite z-score [6] was 0.919, the composite z-score (Sam68 (KHDRBS1)) was 1.31 and the composite z-score [7] was 1.44. The composite z-score [8] was 1.24.

For COC(=O)C[C@H]1O[C@]2(C(=O)N(C)c3ccccc32)[C@@H](C)[C@@H]1[Si](C)(C)c1ccc(C)cc1, the composite z-score (Albumin (Bos taurus)) was 0.683, the composite Z-score [1] was 0.397 (inactive) and the composite z-score [2] was -0.113. For the same compound, the composite z-score [3] was -0.117, the composite z-score [4] was 0.0614 and the composite z-score [5] was 0.311. The composite z-score [6] was 0.218, the composite z-score (Sam68 (KHDRBS1)) was 1.16 and the composite z-score [7] was 0.0565. It also gave a composite z-score [8] of 0.379.

For COCCOC(=O)N1C(=O)[C@@]2(c3cc(C#CCNC(N)=O)ccc31)[C@H](C(=O)N1CCCCCCC1)[C@H]1C(=O)O[C@H](c3ccccc3)[C@H](c3ccccc3)N1[C@@H]2c1ccc(O)cc1, the composite z-score (Albumin (Bos taurus)) was 0.0763, the composite Z-score [1] was 0.559 (inactive) and the composite z-score [2] was 0.239. The composite z-score [3] was -0.0714, the composite z-score [4] was 0.354 and the composite z-score [5] was 0.654. For the same compound, the composite z-score [6] was 0.285, the composite z-score (Sam68 (KHDRBS1)) was 1.11 and the composite z-score [7] was 0.626. For the same compound, the composite z-score [8] was 1.03.

In the case of C=CCC(OC(C)=O)[C@@H]1[C@@H](N(Cc2ccc(-c3ccccc3)cc2)C(=O)c2cccc3ccccc23)c2cc(OCCCO)ccc2N1C(=O)Cc1ccc2ccccc2c1 (stereo not given in full), the composite z-score (Albumin (Bos taurus)) was 0.413, the composite Z-score [1] was -0.277 (inactive) and the composite z-score [2] was -0.0345. For the same compound, the composite z-score [3] was -0.0891, the composite z-score [4] was -0.0417 and the composite z-score [5] was 0.321. For the same compound, the composite z-score [6] was 0.194, the composite z-score (Sam68 (KHDRBS1)) was -0.35 and the composite z-score [7] was -0.133. It also gave a composite z-score [8] of -0.353.

In the case of C=CC1c2cc(O)c(OC)cc2CCN1Cc1sc2ccccc2c1Cl (stereo not given), the composite z-score (Albumin (Bos taurus)) was 0.854, the composite Z-score [1] was -0.967 (inactive) and the composite z-score [2] was 0.177. The composite z-score [3] was -0.0772, the composite z-score [4] was 0.79 and the composite z-score [5] was 1.46. It also gave a composite z-score [6] of 0.381, a composite z-score (Sam68 (KHDRBS1)) of 0.807 and a composite z-score [7] of 0.575. It also gave a composite z-score [8] of 0.859.

With COC(=O)C1(Cc2ccccc2)C=C2C(=C(c3ccccc3)C(=O)C2C)CN1 (stereo not given) the composite z-score (Albumin (Bos taurus)) was 0.544, the composite Z-score [1] was 0.257 (inactive) and the composite z-score [2] was 1.59. For the same compound, the composite z-score [3] was 0.839, the composite z-score [4] was 0.725 and the composite z-score [5] was 2.3. For the same compound, the composite z-score [6] was 0.906, the composite z-score (Sam68 (KHDRBS1)) was -0.305 and the composite z-score [7] was 0.0887. For the same compound, the composite z-score [8] was -1.56.

With COCCCNC(=O)[C@@]1(Sc2ccc(C)cc2)CC(=O)N(Cc2cc(C(F)(F)F)cc(C(F)(F)F)c2)[C@@H]1c1ccc(CO)cc1 the composite z-score (Albumin (Bos taurus)) was 0.734, the composite Z-score [1] was 1.14 (inactive) and the composite z-score [2] was 0.0562. For the same compound, the composite z-score [3] was -0.0136, the composite z-score [4] was 0.703 and the composite z-score [5] was 2.41. It also gave a composite z-score [6] of 1.1, a composite z-score (Sam68 (KHDRBS1)) of 1.21 and a composite z-score [7] of 0.749. It also gave a composite z-score [8] of 0.715.

With [N-]=[N+]=NCc1ccccc1C[C@@]1(C(=O)NCCN2CCOCC2)N=C(c2ccc(OCCCO)cc2)O[C@@H]1c1ccccc1N=[N+]=[N-] the composite z-score (Albumin (Bos taurus)) was 0.678, the composite Z-score [1] was 0.653 (inactive) and the composite z-score [2] was 0.163. For the same compound, the composite z-score [3] was -0.116, the composite z-score [4] was 0.419 and the composite z-score [5] was 1.6. The composite z-score [6] was 0.276, the composite z-score (Sam68 (KHDRBS1)) was 1.3 and the composite z-score [7] was -0.396. The composite z-score [8] was 1.09.

In the case of O=C(CCCCCCC(=O)Nc1ccccc1)N/N=C/c1ccccc1, the composite z-score (Albumin (Bos taurus)) was -0.4, the composite Z-score [1] was 0.0068 (inactive) and the composite z-score [2] was -0.154. For the same compound, the composite z-score [3] was -0.144, the composite z-score [4] was -0.251 and the composite z-score [5] was -0.591. It also gave a composite z-score [6] of 0.212, a composite z-score (Sam68 (KHDRBS1)) of -0.731 and a composite z-score [7] of 0.358. It also gave a composite z-score [8] of -0.434.

In the case of CCN(CC)c1ccc(N2CC=CC34O[C@@H]5/C=C\CCC(C)OC(=O)C5[C@H]3C(=O)N(CCO)[C@@H]4C2=O)cc1 (stereo not given in full), the composite z-score (Albumin (Bos taurus)) was -0.694, the composite Z-score [1] was 0.736 (inactive) and the composite z-score [2] was -0.152. It also gave a composite z-score [3] of -0.132, a composite z-score [4] of 0.818 and a composite z-score [5] of 1.87. The composite z-score [6] was 0.711, the composite z-score (Sam68 (KHDRBS1)) was 0.153 and the composite z-score [7] was -1.01. It also gave a composite z-score [8] of -0.242.

With COC(=O)[C@@]1(Cc2ccccc2)[C@H]2c3cc(C(=O)N4CCCC4)n(Cc4ccsc4Br)c3C[C@H]2CN1C(=O)c1ccccc1 the composite z-score (Albumin (Bos taurus)) was 0.842, the composite Z-score [1] was -0.314 (inactive) and the composite z-score [2] was 0.485. The composite z-score [3] was 0.244, the composite z-score [4] was 0.555 and the composite z-score [5] was 2.45. The composite z-score [6] was -0.0293, the composite z-score (Sam68 (KHDRBS1)) was 1.33 and the composite z-score [7] was -0.265. For the same compound, the composite z-score [8] was 1.01.

For CC(C)C(=C=CC[C@@H](O)c1ccccc1OCCO)C[C@@H](O)COCc1ccccc1, the composite z-score (Albumin (Bos taurus)) was -0.111, the composite Z-score [1] was 0.477 (inactive) and the composite z-score [2] was -0.132. The composite z-score [3] was 0.0363, the composite z-score [4] was 0.813 and the composite z-score [5] was 1.37. The composite z-score [6] was 0.641, the composite z-score (Sam68 (KHDRBS1)) was 0.773 and the composite z-score [7] was 0.0362. The composite z-score [8] was 0.639.

For [N-]=[N+]=Nc1ccccc1[C@@H]1OC(c2ccc(OCCCO)cc2)=N[C@]1(CCS(=O)(=O)c1ccccc1)C(=O)NCCN1CCOCC1, the composite z-score (Albumin (Bos taurus)) was 0.734, the composite Z-score [1] was 0.131 (inactive) and the composite z-score [2] was 0.178. For the same compound, the composite z-score [3] was -0.0267, the composite z-score [4] was 0.485 and the composite z-score [5] was 2.71. For the same compound, the composite z-score [6] was 0.21, the composite z-score (Sam68 (KHDRBS1)) was 1.29 and the composite z-score [7] was -0.22. For the same compound, the composite z-score [8] was 0.478.

For CCCC=C(CCC)[C@@H](NP(=O)(c1ccccc1)c1ccccc1)c1ccc(C(F)(F)F)cc1, the composite z-score (Albumin (Bos taurus)) was 0.179, the composite Z-score [1] was -0.349 (inactive) and the composite z-score [2] was 0.26. It also gave a composite z-score [3] of 0.0684, a composite z-score [4] of -0.0457 and a composite z-score [5] of 0.442. For the same compound, the composite z-score [6] was 0.207, the composite z-score (Sam68 (KHDRBS1)) was 1.14 and the composite z-score [7] was -0.13. The composite z-score [8] was -0.482.
